Screening results as filed in PubChem BioAssay.
PGK inhibitor: T. brucei PGK inhibition; P07378; PGK/GAPDH coupled, Kinase-Glo luminescence, 60 min; Potency, µM (highest dose often 57.5 µM), inactives show at the highest dose activity change, negative = inhibition, actives largely listed as inhibitors; actives 0.043% (n = 380,000); AID 602233; note: potency is the fitted concentration of half-maximal effect; % is set by controls: 0 for no effect and ±100 for the full control effect; nearly all actives have a fitted effect of over 60% in size
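Luminescent ATP detection (Kinase-Glo Plus) follows a 60-minute room-temperature incubation, with wells lacking PGK as controls. Buffer: 100 mM TEA (pH 7.6), 5 mM MgCl2, 0.01% Tween-20. Coupling enzyme GAPDH (100 nM final) supplies unstable 1,3-BPG in-well.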
Tb PFK inh-1: inhibitors of T. brucei phosphofructokinase; T. brucei PFK, ADP-Glo luminescence; Potency, µM (top dose mostly 57.5 µM), without a hit: at the top dose activity, negative = inhibition, hits mostly inhibitors; actives 0.17% (n = 330,000); AID 485367;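 note: potency is the fitted concentration of half-maximal effect; 0% = uninhibited 1x PFK enzyme wells and -100% = no-enzyme wells; nearly all actives have a fitted effect of over 60% in size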
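Luminescent ADP detection (ADP-Glo, two-step: ATP depletion then ADP-to-ATP conversion for luciferase) reported PFK activity after 45 min room-temperature reaction of 1.25 nM enzyme with 0.5 mM F6P and 0.1 mM ATP at pH 8.0.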
PI4K2A block: PI4K2A (human) kinase inhibition; Q9BTU6; purified PI4K2A, ADP-Glo luminescence, 1 h; stronger effect = lower value; activity change, negative = inhibition, % at 76.9 µM; actives 0.13% (n = 420,000); AID 1346378; in the data active = activity change below about -50%; inconclusive = mostly about -30% to -49%;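 note: -100% = wells without enzyme as full effect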
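In this quantitative HTS, ADP production by PI4K2A was quantified luminescently after 1 h at ambient temperature; 100 microM adenosine served as plate-quality control.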
Pin1 inhibitor: blocks the human prolyl isomerase Pin1 | Q13526 | Pin1 FP peptide displacement, HiFluor488, 10 min | Potency, µM (highest dose often 115 µM), for the others: top-dose activity, negative = inhibition, most hits filed as inhibitors | actives 0.009% (n = 390,000) | AID 504891; active = well fitted inhibition curve with a large enough effect in the polarisation, with a control signal flat, not every such curve was filed as active; inconclusive = small, poorly fitted or top-dose-only effect, or effect the other way, or a change in a side signal; inactive = no such curve, though single readings can be large or run the other way; the % refers to the polarisation; note: potency is the fitted concentration of half-maximal effect; % is set by controls: 0 for no effect and ±100 for the full control effect
Target sequence (Q13526 whole entry, looked up): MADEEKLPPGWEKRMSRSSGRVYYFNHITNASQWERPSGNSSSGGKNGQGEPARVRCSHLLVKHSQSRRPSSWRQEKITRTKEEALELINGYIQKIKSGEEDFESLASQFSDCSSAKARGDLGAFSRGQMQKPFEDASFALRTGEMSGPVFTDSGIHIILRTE
PI5P4Ka inh: PI5P4K alpha (human) kinase inhibition. P48426. PI5P4Kalpha enzyme, ADP-Glo luminescence, 60 min; stronger effect = lower value. max response, %. actives 1.2% (n = 330,000); active = max response of -50% or lower; inconclusive = between -30% and -50%; inactive = -30% or higher; note: value at the top dose of about 77 µM; % is set by controls: 0 for no effect and ±100 for the full control effect
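Quantitative HTS of the MLSMR library against PI5P4Kalpha with substrate. ATP added last at 5 microM final; room temperature, 60 minutes. Remaining ATP depleted, ADP converted and read as luminescence.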
TbPFK ATP: Tb phosphofructokinase inhibition, orthogonal luminescence; AID 504636; Potency, µM (series often up to 57.5 µM), for the others: top-dose inhibition; shares compounds with Tb PFK inh-1; actives 47% (n = 1,100); Tb PFK enzyme, ATP depletion, Kinase-Glo Plus luminescence; calls by dose curve; note: potency is the fitted concentration of half-maximal effect; nearly all actives have a fitted effect of over 60% in size
Tb PFK inh-2: validation of T. brucei phosphofructokinase inhibitors; Potency, µM (titrated, usually from 57.5 µM), without a hit: top-dose activity change, negative = inhibition, hits mostly inhibitors; AID 504637; actives 41% (n = 1,100); purified T. brucei PFK, ADP-Glo luminescence, 45 min; shares compounds with Tb PFK inh-1;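 note: potency is the fitted concentration of half-maximal effect; plate controls were full PFK enzyme control for no effect and no enzyme control for full effect; nearly all actives have a fitted effect of over 60% in size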
* = called active by the depositor. Only a selection was taken, and hits are over-represented in it overall. Unless noted, calls come from the whole dose curve; as a rule, active = well fitted curve in the direction sought with a large enough effect; inconclusive = small, poorly fitted or top-dose-only effect, or another doubt; inactive = no such curve, though single readings can be large; an effect the other way counts as inactive or inconclusive.

Screening CCN(CC)C(=O)c1ccc(NC(=O)Cn2nc(C)c3ccccc3c2=O)cc1 returned PGK inhibitor 7%, Tb PFK inh-1 18%, PI4K2A block 5, Pin1 inhibitor 5% and PI5P4Ka inh 0.
For NC(=NCCC[C@H](N)C(=O)O)N[N+](=O)[O-] the results were PI4K2A block 4.
`COc1ccc(NC(=O)Cn2c3ccccc3c3nc4n(c(=O)c32)CCS4)cc1` gave PGK inhibitor inactive, Tb PFK inh-1 -1%, PI4K2A block -11, Pin1 inhibitor 28% and PI5P4Ka inh 4.
`COc1ccc(CNc2nc(Cl)c(C#N)s2)cc1` gave PGK inhibitor -4%, Tb PFK inh-1 12µM*, PI4K2A block -2, Pin1 inhibitor 2%, PI5P4Ka inh 11, TbPFK ATP 7.6µM* and Tb PFK inh-2 13µM*.
`CC(C)(C)CC(C)(C)c1ccc(O)cc1` gave PI4K2A block 2.
Cc1ccc(-n2c(/C=C/c3cccs3)nc3ccccc3c2=O)cc1C was read as PI4K2A block 0 and Pin1 inhibitor 0%.
CCN1C(=O)C(=C2C=C(C)OC(C)=C2)C(=O)N(CC)C1=S was read as PGK inhibitor 8%, Tb PFK inh-1 1%, PI4K2A block 5, Pin1 inhibitor 8% and PI5P4Ka inh 2.
Cc1ccc(Cl)cc1Nc1nn2c(=O)c3ccc(C(=O)NCc4cccs4)cc3nc2s1 was read as PGK inhibitor 5%, PI4K2A block 6 and Pin1 inhibitor inconclusive.
`CCc1ccccc1NC(=O)CN1CCN(C(=O)COc2ccccc2C#N)CC1` gave PGK inhibitor -10%, Tb PFK inh-1 4%, PI4K2A block -1, Pin1 inhibitor 1% and PI5P4Ka inh 3.
Screening CCCCc1ccc(-n2nnnc2SCC(=O)Nc2cc(OC)c([N+](=O)[O-])cc2C)cc1 returned PGK inhibitor -1%, Tb PFK inh-1 inconclusive, PI4K2A block 3, Pin1 inhibitor 12%, PI5P4Ka inh -5, TbPFK ATP 7% and Tb PFK inh-2 -2%.
Screening Cc1ccc2c(c1)sc(C)[n+]2CCCS(=O)(=O)[O-] returned PGK inhibitor -1%, Tb PFK inh-1 inconclusive, PI4K2A block -13, Pin1 inhibitor -17%, PI5P4Ka inh -2, TbPFK ATP -16% and Tb PFK inh-2 1%.
`CCc1ccc(CNCCc2ccc(F)cc2)cc1` gave PGK inhibitor 1%, Tb PFK inh-1 -2%, PI4K2A block 5, Pin1 inhibitor 0% and PI5P4Ka inh -2.
`O=C(O)c1ccc(-n2cccc2/C=C2/SC(=O)N(CC(=O)N3CCCC3)C2=O)cc1` gave PGK inhibitor inconclusive, Tb PFK inh-1 inconclusive, PI4K2A block -12, Pin1 inhibitor inconclusive, PI5P4Ka inh -59*, TbPFK ATP 4.8µM* and Tb PFK inh-2 5.4µM*.
CCOc1ccc(-c2cn3c(n2)sc2cc(C(=O)N4CCCC(C)C4)ccc23)cc1 (stereo not drawn) was read as PGK inhibitor inactive, PI4K2A block 0 and Pin1 inhibitor inconclusive.
CC/C(=N\NC(=O)c1ccccc1)c1c(O)n(Cc2ccccc2)c(=O)[nH]c1=O was read as PGK inhibitor -5%, Tb PFK inh-1 -3%, PI4K2A block -10, Pin1 inhibitor inconclusive and PI5P4Ka inh -85*.
